Screens: PubChem BioAssay, Center for Chemical Genomics, University of Michigan
Dicer processing: human Dicer pre-microRNA cleavage inhibition | Q9UPY3 | cat-ELCCA pre-miR-21 Dicer processing, chemiluminescence; stronger effect = higher value | z-score at 25 µM | hit rate 6% among 47,000 | AID 1347074; in the data active = z-score above about 3, passing the limit was not always enough;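 note: higher signal means more uncleaved substrate so more Dicer inhibition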
Target sequence (Q9UPY3 whole entry, looked up): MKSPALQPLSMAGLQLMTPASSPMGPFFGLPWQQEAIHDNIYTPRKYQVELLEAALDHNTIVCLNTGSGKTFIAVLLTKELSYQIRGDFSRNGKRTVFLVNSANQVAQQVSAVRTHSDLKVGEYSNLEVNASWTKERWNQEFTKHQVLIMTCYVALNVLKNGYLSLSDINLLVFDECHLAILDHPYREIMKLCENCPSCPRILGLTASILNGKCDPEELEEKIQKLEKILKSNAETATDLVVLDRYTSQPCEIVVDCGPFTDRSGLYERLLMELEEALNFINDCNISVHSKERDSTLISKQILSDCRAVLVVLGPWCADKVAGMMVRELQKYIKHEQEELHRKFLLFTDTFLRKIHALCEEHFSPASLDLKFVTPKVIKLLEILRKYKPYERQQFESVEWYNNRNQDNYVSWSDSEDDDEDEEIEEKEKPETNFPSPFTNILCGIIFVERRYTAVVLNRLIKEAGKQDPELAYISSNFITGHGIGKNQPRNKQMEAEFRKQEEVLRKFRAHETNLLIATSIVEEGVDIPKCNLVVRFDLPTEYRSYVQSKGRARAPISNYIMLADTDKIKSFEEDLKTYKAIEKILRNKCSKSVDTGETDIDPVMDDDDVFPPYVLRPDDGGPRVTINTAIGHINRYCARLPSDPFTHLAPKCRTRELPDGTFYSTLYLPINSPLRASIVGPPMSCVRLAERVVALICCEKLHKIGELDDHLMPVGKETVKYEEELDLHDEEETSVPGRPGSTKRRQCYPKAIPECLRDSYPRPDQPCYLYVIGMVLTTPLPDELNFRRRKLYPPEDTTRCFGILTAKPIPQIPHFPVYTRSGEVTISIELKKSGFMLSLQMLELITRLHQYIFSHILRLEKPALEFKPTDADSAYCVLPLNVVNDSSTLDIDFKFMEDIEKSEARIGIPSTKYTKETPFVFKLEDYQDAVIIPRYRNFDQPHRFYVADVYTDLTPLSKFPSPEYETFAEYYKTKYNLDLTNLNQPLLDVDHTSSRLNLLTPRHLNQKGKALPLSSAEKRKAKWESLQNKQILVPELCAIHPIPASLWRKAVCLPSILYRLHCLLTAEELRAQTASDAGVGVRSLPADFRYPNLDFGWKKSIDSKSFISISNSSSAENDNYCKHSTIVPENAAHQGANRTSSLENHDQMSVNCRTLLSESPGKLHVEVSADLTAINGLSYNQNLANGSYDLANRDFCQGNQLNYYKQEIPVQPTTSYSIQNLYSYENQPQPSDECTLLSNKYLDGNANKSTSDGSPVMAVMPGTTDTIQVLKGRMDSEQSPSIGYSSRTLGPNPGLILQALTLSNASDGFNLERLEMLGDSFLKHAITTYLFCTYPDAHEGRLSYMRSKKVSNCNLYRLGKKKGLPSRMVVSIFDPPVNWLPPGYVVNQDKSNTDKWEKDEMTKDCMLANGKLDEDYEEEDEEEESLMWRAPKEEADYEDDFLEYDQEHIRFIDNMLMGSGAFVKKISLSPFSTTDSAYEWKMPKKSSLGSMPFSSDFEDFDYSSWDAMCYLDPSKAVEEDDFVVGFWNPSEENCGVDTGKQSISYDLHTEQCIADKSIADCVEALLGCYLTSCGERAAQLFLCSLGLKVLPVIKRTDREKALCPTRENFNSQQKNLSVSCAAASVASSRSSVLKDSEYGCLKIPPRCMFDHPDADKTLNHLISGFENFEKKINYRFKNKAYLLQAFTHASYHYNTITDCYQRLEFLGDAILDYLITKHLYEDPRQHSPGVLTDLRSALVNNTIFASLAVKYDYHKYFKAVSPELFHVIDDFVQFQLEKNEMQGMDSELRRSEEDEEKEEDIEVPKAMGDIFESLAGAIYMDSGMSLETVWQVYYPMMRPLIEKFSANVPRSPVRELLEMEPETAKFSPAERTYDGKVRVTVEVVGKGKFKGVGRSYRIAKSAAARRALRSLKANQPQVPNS
A number is an active result. Shown is part of a subset that was picked to be rich in hits.

`COCCOC(=O)Cn1nnc2sc3c(c2c1=O)CCC(C)C3` (stereo not drawn) gave Dicer processing inactive.
`COC(=O)C1CCN(C(=O)Cn2cnc3c2c(=O)n(C)c(=O)n3C)CC1` gave Dicer processing 4.63.
Screening COc1cc(C(=O)NS(=O)(=O)c2ccccc2C)ccc1Cc1cn(C)c2ccc(NC(=O)OC3CCCC3)cc12 returned Dicer processing 4.3.
`S=C(NCCc1ccccc1)N/N=C/c1ccccc1Cl` gave Dicer processing inactive.
`Cc1cc(C)c(Nc2nc3cc(Br)cc(C)c3s2)c(C)c1` gave Dicer processing 3.8.
For CCc1ccc2c(c1)c1nc(C)sc1n2C the results were Dicer processing inactive.
For Clc1nc(NCCN2CCOCC2)nc(NC2CCCCC2)n1 the results were Dicer processing inactive.
For CC(=O)OC[C@H]1OC(OC(C)(C)C)[C@H](OC(C)=O)[C@@H](OC(C)=O)[C@@H]1OC(C)=O (stereo partly drawn) the results were Dicer processing inactive.
Screening COc1cccc(-c2cnc(NCc3cc(Br)ccc3F)n2C)c1 returned Dicer processing inactive.
Screening COC(=O)/C=C1\SC(=Nc2ccc(C(C)(C)C)cc2)N(c2ccc(C(C)(C)C)cc2)C1=O returned Dicer processing inactive.
For CCN=c1cc(N)n(CC)c2sc(C(=O)OCC)c(N)c12 the results were Dicer processing inactive.
Screening O=S(=O)(c1ccc(NC(=S)NC2CCCCC2)cc1)N1CCCCC1 returned Dicer processing inactive.
Screening CCC1=C(C(=O)OC)C(c2ccc(N(C)C)cc2)n2ncnc2N1 (stereo not drawn) returned Dicer processing inactive.
Screening CCN(CC)CCCNc1ncnc2ccccc12 returned Dicer processing inactive.
`Cc1ccc(CNc2nc3c(c(=O)[nH]c(=O)n3C)n2CC(O)COC(C)C)cc1` (stereo not drawn) gave Dicer processing inactive.
Screening COC(=O)c1scc(N)c1C(=O)OC returned Dicer processing inactive.
For Nc1ccc(C(=O)O)c2c(C(=O)O)cccc12 the results were Dicer processing inactive.
`COC(=O)c1sc(N2C(=O)C(=O)/C(=C(/O)c3ccc(Cl)cc3)C2c2ccc(OC)cc2)nc1C` (stereo not drawn) gave Dicer processing inactive.
`Nc1ccccc1Sc1nc2cc(Cl)ccc2s1` gave Dicer processing inactive.
`O=C(NC1CCCC1)c1cc2n(n1)C(C(F)(F)F)CC(c1ccccc1)N2` (stereo not drawn) gave Dicer processing inactive.
`CC(C)OC(=O)C(C)Oc1ccc2c(=O)c(-c3ccccc3)coc2c1` (stereo not drawn) gave Dicer processing inactive.
COc1ccc(-c2nnc3c4ccccc4c(C)nn23)cc1S(=O)(=O)NC(C)C was read as Dicer processing 5.
For COc1cc(N2C(=O)CSC2c2ccccc2)c(OC)cc1Cl (stereo not drawn) the results were Dicer processing inactive.
For O=S(=O)(NNc1c(Cl)cc(Cl)cc1Cl)c1ccc(Cl)c(Cl)c1 the results were Dicer processing inactive.
Screening O=C1OC(Nc2ccccc2Sc2ccc(Cl)cc2[N+](=O)[O-])c2ccccc21 (stereo not drawn) returned Dicer processing inactive.
Screening OCCCCCCN(Cn1nnc2ccccc21)Cn1nnc2ccccc21 returned Dicer processing inactive.
For Oc1ccc(F)cc1-c1ccnc2cc(-c3ccc(Cl)cc3)nn12 the results were Dicer processing 4.
Screening CNC(=O)N1CCCC(Cn2cccc2)C1 (stereo not drawn) returned Dicer processing inactive.
For CN(C)CC1CCc2c(c3ccccc3n2C)C1=O (stereo not drawn) the results were Dicer processing inactive.
Screening Nc1cc(N)nc(SCCC(=O)O)n1 returned Dicer processing 3.34.
`COc1ccc(OCCn2c(C)nc3ccccc32)cc1` gave Dicer processing inactive.
Screening Cc1n[nH]c(C)c1Sc1ccc(Cl)cc1 returned Dicer processing inactive.
Cc1csc2c(=O)n(CCSc3ccc(Cl)cc3)c(=O)[nH]c12 was read as Dicer processing 3.08.
Screening CCOC(=O)c1ccc2nsnc2c1 returned Dicer processing inactive.
`Cc1csc(C(=O)NNC(=O)C(Cl)Cl)c1` gave Dicer processing inactive.
Screening O=C(Oc1cccc2cccnc12)c1ccc2c(c1)-c1ccccc1C2=O returned Dicer processing inactive.
Screening O=c1oc(-c2cccs2)nc2sc3c(c12)CCCCC3 returned Dicer processing inactive.
Screening O=C(NC(c1ccccc1)c1ccc2cccnc2c1O)c1ccccc1 (stereo not drawn) returned Dicer processing 6.
Screening COC(=O)c1ccc(C2Nc3c(OC)cc(OC)cc3C3C=CCC32)cc1 (stereo not drawn) returned Dicer processing inactive.
Screening CCOC(=O)c1sc(-c2ccccc2)nc1OCc1ccc(Cl)cc1 returned Dicer processing inactive.
CCO/C=C1\C(=O)N(c2ccccc2)C(=O)c2cc(OC)ccc21 was read as Dicer processing 3.3.
`CSc1ccc(/C=C/c2nc3n(n2)C=COc2ccccc2-3)cc1` gave Dicer processing inactive.
`CC1(C)C2CC[C@](C)(C2)C1NC(=O)C1CCCCC1` (stereo partly drawn) gave Dicer processing inactive.
`N[C@@H](Cc1cc(I)c(Oc2ccc(O)c(I)c2)c(I)c1)C(=O)O` gave Dicer processing 3.25.
For Cc1cc(C)c2nc(-c3ccc(C(F)(F)F)cc3)oc(=O)c2c1 the results were Dicer processing inactive.
`CCc1ccc(N2C(=O)C3NN=C(C(=O)OCc4ccccc4)C3C2=O)cc1` (stereo not drawn) gave Dicer processing inactive.
`CC1CCC(C(C)C)C(NC(=O)c2cccc(C(F)(F)F)c2)C1` (stereo not drawn) gave Dicer processing inactive.
For CC1CN(CCO)Cc2ccc(Cl)cc21 (stereo not drawn) the results were Dicer processing 3.2.
Screening Fc1cccc(NC(=S)NC(c2ccccc2)c2ccccc2)c1 returned Dicer processing 4.9.
Screening COc1cc(OC)c2nc(C)c3c(c2c1)N(c1cccc(C(F)(F)F)c1)CC3 returned Dicer processing inactive.
`N#CC(C(=O)c1ccccc1Cl)=C1SCCS1` gave Dicer processing inactive.
Screening CC(=O)N1c2ccccc2NC2=C(C(=O)CC(C)(C)C2)C1c1cccc(F)c1 (stereo not drawn) returned Dicer processing inactive.
`CC1(C)OC(=O)C(=Cc2ccc[nH]2)C(=O)O1` gave Dicer processing inactive.
Screening CC1(C)CC(=O)c2c(cc(OS(=O)(=O)c3ccccc3)cc2OS(=O)(=O)c2ccccc2)O1 returned Dicer processing inactive.
For Cc1cc(C)nc(SCCc2ccncc2)n1 the results were Dicer processing 3.6.
Screening COc1ccc(C2c3c(oc4ccccc4c3=O)C(=O)N2c2nnc(C)s2)cc1OC (stereo not drawn) returned Dicer processing inactive.
Screening Cc1cc2ncc(-c3ccnc(SCC(=O)c4ccc(Cl)cc4)n3)c(C)n2n1 returned Dicer processing inactive.
CC1CN(c2ccccc2)c2nc3c(c(=O)n(CC(=O)O)c(=O)n3C)n2C1 (stereo not drawn) was read as Dicer processing inactive.
c1cc(-c2nc3c4c5c(sc4ncn3n2)CCCCC5)ccn1 was read as Dicer processing inactive.
Screening CC(=O)OCC(=O)[C@@]1(O)CC[C@H]2[C@@H]3CCC4=CC(=O)CC[C@]4(C)C3(F)[C@@H](O)C[C@@]21C (stereo partly drawn) returned Dicer processing inactive.
Screening CCOC(=O)c1sc(NC(=O)C2COc3ccccc3O2)c(C(=O)OCC)c1C (stereo not drawn) returned Dicer processing 3.3.
CCCC1=C(C(=O)OCC)C(c2ccccc2F)n2c(nc3ccccc32)N1 (stereo not drawn) was read as Dicer processing inactive.
`C(=N/Nc1nc2ccccc2nc1/C=C/c1cccs1)/c1ccccc1` gave Dicer processing inactive.
